High-throughput results from PubChem.
VP16 counter = inhibits Gal4-VP16 luciferase reporter, ROR gamma counter-screen; 310,000 tested, 3.5% active; Drosophila S2 Gal4-VP16 UAS-luciferase, luminescence, 20 h; Potency, µM (series often up to 53.6 µM), without a hit: at the highest dose activity, negative = inhibition, actives largely listed as inhibitors;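 note: Gal4-VP16 expression switched on by copper sulfate through the metallothionein promoter; potency is the fitted concentration of half-maximal effect; nearly all actives have a fitted effect of over 50% in size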
TSHR antagonist = human thyrotropin receptor antagonism | activity change, negative = inhibition, % at 11.5 µM | 330,000 tested, 0.2% active | P16473 | TSHR-expressing cells, TSH-stimulated cAMP HTRF, 2 h; stronger effect = lower value;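 active = activity change below a set negative limit, meaning inhibition stronger than a set level, cut at about -70% in these data; inconclusive = activity change between two set negative limits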
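Read-out is FRET at 665 nm (cryptate excitation 337 nm) from a cryptate-tagged anti-cAMP antibody, competed by cell cAMP against cAMP-d2. Compounds are tested on freshly harvested TSHR cells challenged with 4nM TSH (EC80) for 2 hours at 37 deg C.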
RORg inh = blocks mouse ROR gamma transcriptional activity | P51450 | Drosophila S2 Gal4-RORgamma UAS-luciferase reporter, 20 h | Potency, µM (highest dose often 53.6 µM), inactives show at the highest dose activity change, negative = inhibition, usual class: inhibitors | 310,000 tested, 5.4% active; note: potency is the fitted concentration of half-maximal effect; nearly all actives have a fitted effect of over 60% in size
Target sequence (P51450 whole entry, looked up, the tested form may be a part): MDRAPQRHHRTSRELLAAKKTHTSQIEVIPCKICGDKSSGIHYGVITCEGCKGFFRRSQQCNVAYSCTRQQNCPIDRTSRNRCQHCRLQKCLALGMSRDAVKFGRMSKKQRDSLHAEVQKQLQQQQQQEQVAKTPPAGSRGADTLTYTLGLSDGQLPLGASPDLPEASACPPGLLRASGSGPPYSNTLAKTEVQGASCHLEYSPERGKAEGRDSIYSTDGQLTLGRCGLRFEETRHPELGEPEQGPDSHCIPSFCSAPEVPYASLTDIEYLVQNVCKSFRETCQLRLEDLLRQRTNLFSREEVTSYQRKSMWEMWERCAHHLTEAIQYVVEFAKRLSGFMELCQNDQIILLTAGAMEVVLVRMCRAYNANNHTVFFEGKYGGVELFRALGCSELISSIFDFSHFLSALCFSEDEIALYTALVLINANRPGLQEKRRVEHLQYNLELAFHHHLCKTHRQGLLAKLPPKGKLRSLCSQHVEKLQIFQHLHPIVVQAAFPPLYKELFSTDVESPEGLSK
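Using a luciferase readout, inhibitors were identified by reduced reporter activity in Drosophila cells coexpressing a copper-inducible Gal4–ROR gamma fusion and UAS-driven Photinus luciferase, incubated 20 hr after 700 uM copper sulfate.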
ELG1 repair inh = ELG1-dependent DNA repair inhibition | HEK293T ELG1-luciferase reporter, luminescence, 16 h; DNA damage induced by 5-fluorouridine | Potency, µM (top dose mostly 46.1 µM), for the others: at the highest dose activity change, negative = inhibition, usual class: inhibitors | 330,000 tested, 2.3% active | AID 504467; note: potency is the fitted concentration of half-maximal effect; nearly all actives have a fitted effect of over 55% in size
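DMSO vehicle served as the neutral condition. Each well held 2,000 cells given 5-fluorouridine plus compound; after 16 hr at 37 °C/5% CO2, ONE-Glo was added and luciferase measured 30 min later.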
B2AR arrestin = beta2AR (human) beta-arrestin recruitment activity | P07550 | beta-arrestin recruitment to beta2AR, cell-based reporter | Potency, µM (titrated, usually from 46.1 µM), without a hit: at the top dose activation, hits mostly activators | 330,000 tested, 0.02% active;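 note: potency is the fitted concentration of half-maximal effect; 0% = DMSO controls and full agonism = EC100 isoproterenol or metaproterenol; nearly all actives have a fitted effect of over 65% in size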
Active calls of the source: *; [ ] = remark or other dose. The list is not random: actives were taken first. Their share in the collection is about 7.5%. Unless noted, calls come from the whole dose curve; as a rule, active = well fitted curve in the direction sought with a large enough effect; inconclusive = small, poorly fitted or top-dose-only effect, or another doubt; inactive = no such curve, though single readings can be large; an effect the other way counts as inactive or inconclusive. Unless noted, % is set by controls: 0 for no effect and ±100 for the full control effect.

Screening CCC[C@@H]1CCCC/C=C\CCCC(=O)OCCN1C(=O)OC(C)(C)C returned TSHR antagonist -7, ELG1 repair inh 25% and B2AR arrestin 0%.
Cc1cccc(N2CCN(CC(=O)Nc3nccs3)CC2)c1C was read as VP16 counter -12%, TSHR antagonist -2, RORg inh 10µM*, ELG1 repair inh inconclusive and B2AR arrestin 0%.
Screening CC(C)CN1CC2(CCN(C(=O)c3cccc(F)c3)CC2)C1 returned VP16 counter 10% and RORg inh -5%.
Screening CCOc1cc(/C=N/Nc2nc3ccccc3[nH]2)cc(Br)c1OCC(=O)N(C)C returned VP16 counter -1%, TSHR antagonist -23, RORg inh inconclusive, ELG1 repair inh 23µM* and B2AR arrestin 0%.
COc1ccc(Oc2ncc3ncc(=O)n(Cc4cccc(OC)c4)c3n2)cc1 was read as VP16 counter -8% and RORg inh 1%.
For COc1ccc(NC(=O)CN(C)C(=O)c2ccc3c(c2)OCCO3)cc1 the results were TSHR antagonist 4, ELG1 repair inh inconclusive and B2AR arrestin 0%.
Cc1ccc(S(=O)(=O)N2CCCC(C(=O)NC3CCCC3)C2)cc1Cl (centres undefined) was read as VP16 counter -5%, TSHR antagonist -84*, RORg inh -10%, ELG1 repair inh 5% and B2AR arrestin -1%.
Screening NC1=NC[C@H](c2ccccc2)N1CCCCC1CCCCC1 returned VP16 counter -2%, TSHR antagonist -12, RORg inh -1%, ELG1 repair inh -18% and B2AR arrestin -1%.
`COc1ccc(/C=C2\SC(=S)N(CCC(=O)NC3C=CS(=O)(=O)C3)C2=O)cc1` (centres undefined) gave VP16 counter 3%, TSHR antagonist -3, RORg inh inconclusive, ELG1 repair inh 28% and B2AR arrestin -1%.
COc1ccccc1/C=N\NC(=O)c1c(C)nc2ccc(Cl)cn12 was read as VP16 counter inconclusive, TSHR antagonist -6, RORg inh inconclusive, ELG1 repair inh 9% and B2AR arrestin 0%.
`O=C(c1ccc(Br)cc1)N(Cc1nc2ccccc2c(=O)[nH]1)C1CCCC1` gave VP16 counter inconclusive, TSHR antagonist 19, RORg inh 16µM*, ELG1 repair inh inconclusive and B2AR arrestin -1%.
For C=C1C(N)CC2CC1C2(C)C (centres undefined) the results were VP16 counter -7% and RORg inh -2%.
For COc1ccc(CCn2c(C)ccc2C)cc1OC the results were VP16 counter 0%, TSHR antagonist -5, RORg inh inconclusive, ELG1 repair inh -27% and B2AR arrestin 0%.
For Cc1ccc2nc(-c3ccccc3)cn2c1 the results were VP16 counter 2.8µM*, TSHR antagonist -14, RORg inh 1.6µM*, ELG1 repair inh inconclusive and B2AR arrestin 0%.
CCOC(=O)C1=C(CC)Nc2ccccc2N=C1NC(=O)Nc1ccc(Cl)c(Cl)c1 was read as VP16 counter inconclusive, TSHR antagonist -46, RORg inh -15%, ELG1 repair inh 18µM* and B2AR arrestin 0%.
Screening O=C(NCc1ccccc1)C(c1ccccc1F)N(C(=O)c1csnn1)C1CCCC1 (centres undefined) returned VP16 counter 8%, TSHR antagonist 5, RORg inh 22%, ELG1 repair inh -6% and B2AR arrestin -1%.
`O=C(CN1CCOCC1)N/N=C/c1ccco1` gave VP16 counter 0%, TSHR antagonist -7, RORg inh -1%, ELG1 repair inh 5% and B2AR arrestin -1%.
`CC(C)CNC(=S)NC1CC2CCCC(C1)N2Cc1ccco1` (centres undefined) gave VP16 counter 0%, TSHR antagonist 2, RORg inh -9%, ELG1 repair inh 15% and B2AR arrestin 0%.
`COCCNC(=S)NCCc1ccc(Cl)cc1Cl` gave VP16 counter -26%, TSHR antagonist -10, RORg inh 6.3µM*, ELG1 repair inh -7% and B2AR arrestin 0%.
Screening CCc1n[n+](CC(=O)c2ccccc2)c(N)s1 returned VP16 counter 2.2µM*, TSHR antagonist -1, RORg inh 2.8µM*, ELG1 repair inh inconclusive and B2AR arrestin 0%.
Cc1cc(C)c2cccc(NC(=S)NC(=O)c3ccccc3)c2n1 was read as VP16 counter 3.2µM*, TSHR antagonist 5, RORg inh inconclusive, ELG1 repair inh inconclusive and B2AR arrestin 3%.
Screening C=CCOc1c(Br)cc(CNn2cn[nH]c2=S)cc1OC returned VP16 counter -2%, TSHR antagonist 2, RORg inh 10µM*, ELG1 repair inh 13% and B2AR arrestin -1%.
`CC(C)Cc1nn2c(N)c(/C=C3\C=Nc4ccccc43)c(=O)nc2s1` gave VP16 counter -3%, TSHR antagonist -17, RORg inh inconclusive, ELG1 repair inh -9% and B2AR arrestin 0%.
For COc1cc(/C=C/c2ccc3cccc(O)c3n2)cc(Br)c1OC the results were VP16 counter 5µM*, TSHR antagonist 2, RORg inh 1.3µM*, ELG1 repair inh inconclusive and B2AR arrestin 0%.
For COc1cc(C(=O)O[C@H]2C/C(C)=C/CC/C(C)=C/[C@@H](O)C2C(C)C)ccc1O (some centres undefined) the results were VP16 counter -22% and RORg inh 7%.
`O=C(NCCC1=CCCCC1)c1ccc(F)cc1` gave VP16 counter 11µM*, TSHR antagonist -1, RORg inh inconclusive, ELG1 repair inh inconclusive and B2AR arrestin 0%.
For CN(C)c1ccc(C(=S)N2CCOCC2)cc1Br the results were VP16 counter 29%, TSHR antagonist 15, RORg inh -39%, ELG1 repair inh 16% and B2AR arrestin 0%.
